Screening data as filed in PubChem BioAssay.
Shown are actives, neighbours in structure and some others; about 1.2% of the full set was active somewhere.
BRCA1 expr act: qHTS Assay to Identify Small Molecule Activators of BRCA1 Expression; MCF7-BRCA1-FFLuc reporter, luminescence, 48 h; response scale: scaled: vehicle 0%, 10 µM genistein 100%; Potency, µM (top dose mostly 46.1 µM), for the others: at the top dose activation, most hits filed as activators; 380,000 compounds, 1.1% hits; also: potency is read from the fitted curve at half-maximal effect; nearly all actives have a fitted effect of over 80% in size
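Compounds are tested at multiple concentrations on MCF7 BRCA1-luciferase reporter cells seeded at 2000 per well; after 48 h, a single luminescence end-point is taken and curves fitted to the normalized data.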
Anesthetic bind: qHTS Assay for Identification of Novel General Anesthetics | Potency, µM (doses to about 77.5 µM), inactives show at the top dose activity change, negative = displacement, hits mostly inhibitors | AID 485281, 2010 | apoferritin/1-aminoanthracene competitive binding, fluorescence | 350,000 compounds, 0.074% hits; also: potency is read from the fitted curve at half-maximal effect; % is scaled to controls: 0 for no effect and ±100 for the full control effect; nearly all actives have a fitted effect of over 20% in size
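Apoferritin-based anesthetic binding model; compound displacement of fluorescent 1-AMA measured as endpoint fluorescence after 10 minutes at room temperature, scaled to free-ligand and complex controls.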
S-ASM inh: Inhibitors of Secretory Acid Sphingomyelinase (S-ASM): qHTS. Sphingomyelin phosphodiesterase (Homo sapiens), P17405. 340,000 compounds, 0.006% hits. Potency, µM (highest dose often 57.5 µM), for inactives: top-dose activity change, negative = inhibition, actives largely listed as inhibitors. placental ASM, HMU-PC fluorogenic substrate, 60 min; also: potency is read from the fitted curve at half-maximal effect
Target sequence (P17405 47-631 limits assumed): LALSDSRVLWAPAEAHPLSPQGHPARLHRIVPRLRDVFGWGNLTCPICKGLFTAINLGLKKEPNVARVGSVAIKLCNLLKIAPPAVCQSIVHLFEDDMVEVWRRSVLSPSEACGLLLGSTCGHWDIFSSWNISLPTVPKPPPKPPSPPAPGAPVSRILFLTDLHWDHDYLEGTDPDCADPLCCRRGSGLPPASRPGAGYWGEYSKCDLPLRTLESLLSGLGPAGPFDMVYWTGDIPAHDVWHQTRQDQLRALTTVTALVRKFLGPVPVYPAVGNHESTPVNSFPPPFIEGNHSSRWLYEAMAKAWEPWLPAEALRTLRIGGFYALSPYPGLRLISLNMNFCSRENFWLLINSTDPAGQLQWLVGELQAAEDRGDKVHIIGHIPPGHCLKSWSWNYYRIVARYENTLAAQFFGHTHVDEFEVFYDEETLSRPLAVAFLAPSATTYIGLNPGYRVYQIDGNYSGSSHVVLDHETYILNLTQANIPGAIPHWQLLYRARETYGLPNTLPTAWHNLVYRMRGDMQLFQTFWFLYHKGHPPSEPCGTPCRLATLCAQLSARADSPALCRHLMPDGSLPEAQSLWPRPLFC
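Human placenta-derived ASM enzyme was preincubated with compound for 10 minutes at room temperature, then given fluorogenic substrate HMU-PC0 (9 uM final) for 60 minutes at 37 °C; a pH 10 stop preceded fluorescence reading at Ex 386/Em 447 nm.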
TSHR antag: Antagonists of the Thyroid Stimulating Hormone Receptor: HTS campaign. Thyrotropin receptor (Homo sapiens), P16473. TSHR-expressing cells, TSH-stimulated cAMP HTRF, 2 h; hits give low values. activity change, negative = inhibition, % at 11.5 µM. 330,000 compounds, 0.2% hits. AID 504810, 2011;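 active = activity change below a set negative limit, meaning inhibition stronger than a set level, cut at about -70% in these data; inconclusive = activity change between two set negative limits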; also: % is scaled to controls: 0 for no effect and ±100 for the full control effect
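Inhibition of cAMP made by TSHR-expressing cells under TSH stimulation (4nM final, EC80; 2 h, 37 deg C) is quantified with a one-step lysis HTRF kit, anti-cAMP cryptate versus cAMP-d2.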
PTAP TSG101 blk: qHTS Assay for Iinhibitors of HIV-1 Budding by Blocking the Interaction of PTAP/TSG101. AID 493005, 2010. Fluorescence polarization, FITC-PTAP peptide / Tsg101 binding. Potency, µM (top dose mostly 115 µM), inactives show at the top dose activity change, negative = inhibition, usual class: inhibitors. Tumor susceptibility gene 101 protein (Homo sapiens), Q99816. 340,000 tested, under 10 active; active = well fitted inhibition curve with a large enough effect in the main read-out, with a control signal flat, not every such curve was filed as active; inconclusive = small, poorly fitted or top-dose-only effect, or effect the other way, or a change in a side signal; inactive = no such curve, though single readings can be large or run the other way; also: potency is read from the fitted curve at half-maximal effect; % of control where 0% means no effect
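Compounds were pin-transferred onto Tsg101 binding domain (10 uM final) in HEPES pH 7.5 buffer, then FITC-PTAP peptide was added at 50 nM final. After 20 min at RT, polarization reported peptide displacement across a qHTS concentration series.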
Starred values were filed as active, the others as inactive; ? = inconclusive; . = not tested or not shown. Unless noted, calls follow the shape of the dose curve; as a rule, active = well fitted curve in the direction sought with a large enough effect; inconclusive = small, poorly fitted or top-dose-only effect, or another doubt; inactive = no such curve, though single readings can be large; an effect the other way counts as inactive or inconclusive.

SMILES | BRCA1 expr act | Anesthetic bind | S-ASM inh | TSHR antag | PTAP TSG101 blk
C=CCN1N=C(/C=C/c2ccc(C)cc2)CCC1=O | 11µM* | -12% | 4% | 17 | 0%
CC(C)(C)c1nnc(NC(=S)Nc2ccccc2)s1 | 2.8µM* | -10% | 0% | -10 | -2%
O=C(CSc1nnc2ccccn12)c1ccc2c(c1)OCCO2 | 7.1µM* | -3% | 3% | -1 | -2%
N#Cc1nc(-c2ccc(Cl)cc2)oc1NCCc1ccccn1 | 3.5µM* | -1% | 7% | -4 | -1%
COc1ccc(-c2ccc3nccn3c2)cc1 | 22% | . | . | . | .
COc1ccc(Nc2nc3ccccc3s2)cc1 | 5µM* | -23% | -3% | 5 | -3%
O=C1CC(C(F)(F)C(F)(F)C(F)(F)C(F)F)=Nc2ccccc2N1 | -2% | 50µM* | -4% | -12 | -11%
O=C(CNC(=O)c1cccc(Br)c1)N/N=C/c1ccc[nH]1 | 3% | ? | 1% | -6 | 0%
COc1cccc(C(=O)Nc2ccc(NC(=O)C3CCCCC3)nc2)c1 | 16% | ? | -9% | -103* | 0%
C/C(=N\Nc1cc(N2CCOCC2)ncn1)c1ccccc1 | 1.8µM* | -7% | -6% | -3 | 0%
COc1ccc(Cl)cc1N(C)c1nc(N2CCN(S(=O)(=O)c3ccc(C)cc3)CC2)c2ccccc2n1 | 8% | . | . | . | .
O=C1OC(C(=O)Nc2ccccc2)Cc2ccccc21 (stereo not given) | 21% | ? | 3% | 2 | 0%
O=C(COc1ccccc1[N+](=O)[O-])Nc1ccc2c(c1)CCC2 | 10µM* | . | 2% | -12 | -2%
Cc1ccc(CNC(=O)Nc2ccccc2)cc1 | 3.5µM* | -22% | -1% | 4 | -2%
Cc1ccc(NC(=O)Cc2cccs2)cc1Cl | 11µM* | ? | -1% | -8 | -4%
CCOc1ccc(C(=O)Nc2ccc3c(c2)OCCO3)cc1OC | 10µM* | 0% | 1% | -1 | -7%
Cc1ccc(NC(=O)N2CCc3ccccc3C2)cc1C | 10µM* | ? | -2% | -2 | 0%
Cc1ccc2c(C(=O)CNc3nc(C)c(C)s3)c(C)[nH]c2c1 | 0% | . | . | . | .
Brc1ccc2[nH]c3c(N4CCc5ccccc5C4)ncnc3c2c1 | -69% | -5% | -8% | -77* | -15%
O=C(CNC(=O)c1ccco1)Nc1ccc(Cl)cc1 | 13µM* | -10% | 4% | -5 | -1%
NS(=O)(=O)c1ccc(N=NN2CCCCC2)cc1 | 10µM* | ? | -4% | 2 | 1%
COc1ccc(C2CC2/C(=N/O)c2ccccn2)cc1 (stereo not given) | 54% | -9% | 6% | 10 | 0%
O=C1COc2ccc(-c3csc(-c4ccc(F)cc4)n3)cc2N1 | 11% | . | . | . | .
Cn1ccnc1SCC(=O)c1ccc(OC(F)F)cc1 | ? | -4% | 0% | -12 | -2%
COc1ccc(-c2nnc(N(C)C(=O)c3ccno3)s2)cc1 | 5µM* | -13% | 0% | 3 | -3%
SMILES | BRCA1 expr act | Anesthetic bind | S-ASM inh | TSHR antag | PTAP TSG101 blk
CCCN1CNc2c(c(=O)[nH]c(=S)n2CCc2cc(Cl)cc(Cl)c2)C1 | -10% | . | . | . | .
Cn1c(-c2ccc(C(C)(C)C)cc2)n[nH]c1=S | 20µM* | 0% | -1% | -7 | -3%
OC(c1ccccc1)c1nc(/C=C/c2ccccc2)cs1 (stereo not given) | 10µM* | . | . | . | .
O=C(O)c1ccc(-c2ccc(Cl)cc2Cl)o1 | 3% | -19% | 8% | -15 | -11%
Fc1ccccc1CSc1nnc(-c2cccnc2)o1 | 7.1µM* | ? | -1% | -14 | -5%
COc1ccccc1CNS(=O)(=O)c1cc(-c2cc(C)no2)ccc1C(C)C | -26% | 77% | -11% | -80* | -2%
C=C(C)C(=O)OCCOCC | . | 11% | . | . | .
CCOC(=O)c1ccc2ncc(-c3ccccc3)nc2c1 | 13µM* | -10% | 4% | -5 | -1%
C/C(=N\OC(=O)c1ccccc1)c1cc(-c2ccc(Cl)cc2)no1 | 2.8µM* | -9% | -1% | 10 | -2%
O=[N+]([O-])c1ccc(O/N=[N+](\[O-])N2CCN(c3ncccn3)CC2)c([N+](=O)[O-])c1 | 0% | . | . | . | .
CN(C)c1ccc(/C=C/c2nc3ccccc3o2)cc1 | 6% | . | . | . | .
NC(=O)COC(=O)c1ccccc1OCC(=O)Nc1ccc(Br)cc1 | -6% | . | . | . | .
CC[C@@]1([C@@H]2O[C@@H]([C@H]3O[C@@](O)(CO)[C@H](C)C[C@@H]3C)C[C@@H]2C)CC[C@@H]([C@]2(C)CCC3(C[C@H](O)[C@@H](C)[C@@H]([C@@H](C)[C@@H](OC)[C@H](C)C(=O)O)O3)O2)O1 (stereo not given in full) | . | -5% | . | . | .
O=c1oc2ccccc2cc1-c1nc(-c2ccccc2)no1 | 13µM* | -12% | 13% | -4 | -3%
CCc1ccc(-c2nc3c(=O)n(C)c(=O)nc-3n(CC)n2)cc1 | -80% | . | . | . | .
COc1ccc(CC(=O)c2ccc(OC3OC(CO)C(O)C(O)C3O)cc2O)cc1 (stereo not given) | 11µM* | 4% | 2% | -3 | -5%
COc1ccccc1-n1cnc2sc(-c3ccccc3)cc2c1=O | 47% | -12% | 50% | 7 | -1%
CCC(=O)n1nc(-c2ccc(Cl)cc2)nc1SC | 10µM* | -15% | -2% | -8 | -6%
C=C(CC[C@]12OC(C(=O)O)C(O)(C(=O)O)C(C(=O)O)(O1)C(OC(=O)/C=C/[C@@H](C)C[C@@H](C)CC)C2O)[C@@H](OC(C)=O)[C@H](C)Cc1ccccc1 (stereo not given in full) | 20% | . | . | . | .
